HP1b binding inh: HP1-beta chromodomain-methylated histone interaction inhibition | P83916 | AlphaScreen HP1-beta / biotin-H3K9me3 peptide binding | Potency, µM (series often up to 114 µM), for inactives: at the top dose activity change, negative = inhibition, actives largely listed as inhibitors | 390,000 tested, 0.56% active | AID 540317; further: nearly all actives have a fitted effect of over 70% in size
Target sequence (P83916 whole entry, looked up): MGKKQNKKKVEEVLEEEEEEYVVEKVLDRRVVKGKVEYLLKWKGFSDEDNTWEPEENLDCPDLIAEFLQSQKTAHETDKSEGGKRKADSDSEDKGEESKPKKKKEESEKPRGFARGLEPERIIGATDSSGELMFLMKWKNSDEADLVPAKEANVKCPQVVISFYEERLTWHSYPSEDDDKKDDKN
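HP1-beta protein (50 nM final) preincubated 30 min at room temperature with biotinylated H3(1-18)K9me3 peptide (50 nM) in PBS pH 7.4, 0.01% Tween-20, then compound added for 30 min. AlphaScreen streptavidin donor/nickel chelate acceptor beads (10 ug/mL final), 30 min dark, luminescence read.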
BAZ2B inh: inhibitors of human BAZ2B bromodomain; Potency, µM (series often up to 114 µM), without a hit: at the top dose activity change, negative = inhibition, usual class: inhibitors; AlphaScreen BAZ2B-H3K14Ac peptide displacement; Q9UIF8; 360,000 tested, 4.4% active; further: on the % scale 0 is the no-effect control and ±100 the full control effect; nearly all actives have a fitted effect of over 60% in size
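Multi-concentration screen (max 110 uM) measuring displacement of acetylated histone H3 peptide from BAZ2B by AlphaScreen, using 50 nM protein, 50 nM peptide and 10 ug/mL streptavidin donor plus Ni-chelate acceptor beads.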
Sfp PPTase inh: inhibitors of Bacillus subtilis Sfp phosphopantetheinyl transferase. 310,000 tested, 3.5% active. Q9F4F7. AID 1490. Potency, µM, for the others: largest response in the series, negative = inhibition, hits mostly inhibitors. Biochemical Sfp PPTase activity, qHTS;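 further: the enzyme is Sfp with the accession as filed and its product quenches rhodamine fluorescence; 0% = enzyme reaction without inhibitor and -100% = no enzyme wells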
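With Hepes-Na pH 7.6 buffer containing 10 mM MgCl2, Sfp (15 nM) modified BHQ-2-YbbR (12.5 uM) using rhodamine-CoA (5 uM). Two reads 30 minutes apart at 525/598 nm yielded each well's rate.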
G9a block: G9a (human) methyltransferase inhibition; AID 504332; Potency, µM (top dose mostly 102 µM), for the others: at the highest dose activity, negative = inhibition, actives largely listed as inhibitors; Q96KQ7; 350,000 tested, 8.8% active; G9a H3K9 monomethylation, AlphaScreen, 2 h; further: on the % scale 0 is the no-effect control and ±100 the full control effect; nearly all actives have a fitted effect of over 75% in size
Target sequence (Q96KQ7 913-1193 limits assumed): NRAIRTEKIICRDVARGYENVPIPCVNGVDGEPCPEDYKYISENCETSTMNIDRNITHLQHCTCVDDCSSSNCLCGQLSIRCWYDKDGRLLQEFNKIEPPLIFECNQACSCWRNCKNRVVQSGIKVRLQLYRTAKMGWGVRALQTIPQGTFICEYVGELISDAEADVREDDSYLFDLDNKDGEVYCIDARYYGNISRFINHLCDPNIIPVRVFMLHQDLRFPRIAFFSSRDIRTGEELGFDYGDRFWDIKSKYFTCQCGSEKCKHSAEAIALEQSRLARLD
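Chemiluminescent proximity detection of H3K9 monomethylation, read after 10 min bead incubation in the dark. Reaction: 20 nM G9a, 500 nM biotin-H3K9 peptide, 20 uM SAM cofactor, 2 h, room temperature, following 15 min enzyme-compound preincubation.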
JMJD2A Tudor inh: blocks the human JMJD2A Tudor domain; 390,000 tested, 4.4% active; O75164; AlphaScreen JMJD2A-Tudor / H3K4me3 peptide binding; Potency, µM (titrated, usually from 114 µM), without a hit: at the highest dose activity change, negative = inhibition, most hits filed as inhibitors; further: on the % scale 0 is the no-effect control and ±100 the full control effect; nearly all actives have a fitted effect of over 50% in size
L3MBTL1 inh: L3MBTL1 (human) inhibition | AlphaScreen L3MBTL1–H3K9me1 peptide binding | Potency, µM (highest dose often 57.1 µM), inactives show at the top dose activity, negative = inhibition, actives largely listed as inhibitors | 230,000 tested, 0.66% active | Q9Y468; further: on the % scale 0 is the no-effect control and ±100 the full control effect; nearly all actives have a fitted effect of over 60% in size
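AlphaScreen proximity signal between nickel-chelate acceptor and streptavidin donor beads (final 10 ug/mL) reports binding of 50 nM L3MBTL1 to 75 nM biotin-H3 K9me1 peptide; complex incubated with compounds 30 min at room temperature; cefsulodin titration as control.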
* = called active by the depositor; ? = inconclusive; nt = no result given; [ ] = remark or other dose. This is a sample that favours compounds with a hit; in the whole collection about 12% have one here. The call rests on the fitted dose curve; in most records, active means well fitted curve in the direction sought with a large enough effect; inconclusive means small, poorly fitted or top-dose-only effect, or another doubt; inactive means no such curve, though single readings can be large; an effect the other way counts as inactive or inconclusive. Potency means the concentration at half of the fitted maximal effect.

SMILES	HP1b binding inh	BAZ2B inh	Sfp PPTase inh	G9a block	JMJD2A Tudor inh	L3MBTL1 inh
CCCS(=O)(=O)N1CCN(CC2CC=CCC2)CC1 (stereo not drawn)	-54.8%	56.2µM*	-23.3%	7.08µM*	0.891µM*	4.9%
O=c1oc2ccccc2nc1/C=C(\O)c1ccccc1	50.5%	?	?	nt	-3.7%	nt
COc1cc2c(cc1C1NC(=S)NC(C)=C1C(N)=O)CCCC2 (stereo not drawn)	79.4%	?	-13.3%	2.8%[12.7 µM]	-12.0%	-1.1%
O=[S+]([O-])(c1c(F)cccc1F)N1CCN([S+](=O)([O-])c2c(F)c(F)c(F)c(F)c2F)CC1	nt	nt	nt	nt	-7.5%	nt
CCn1c(COc2ccc(=O)n(-c3ccccc3)n2)n[nH]c1=S	40.1%	-2.0%	-1.1%	25.1µM*	20µM*	1.8%
N#Cc1c(NC(=O)CCC(=O)O)sc2c1CCCC2	19.3%	10.2%	0.0%	-2.8%[12.7 µM]	-8.2%	6.4%
CC(=O)N1CCC[C@@]2(CCN(Cc3ccc(C#N)cc3)C2)C1	nt	nt	6.7%	-16.0%[12.7 µM]	nt	nt
COc1ccc(-c2nc3ccccc3s2)cc1NC(=O)c1ccc(F)cc1	15.8%	-18.7%	nt	-41.0%[59 µM]	-29.5%	nt
COc1ccc(C2/C=C\CN(C(=O)C3CC3)C(Cc3ccccc3)C(=O)N2Cc2ccc(F)cc2)cc1 (stereo not drawn)	27.5%	nt	11.8%	nt	-20.0%	nt
COc1ccc(-[n+]2c(C)cc(/C=C3\Sc4ccccc4N3C)cc2C)cc1	64.6%	-14.6%	20µM*	50.1µM*	-3.7%	8.8%
Cc1ccc(S(=O)(=O)NN=C2CCC(C(C)(C)C)CC2)cc1[N+](=O)[O-] (stereo not drawn)	33.5%	-2.4%	-7.9%	35.5µM*	-14.5%[57.1 µM]	4.4%
COc1ccc(OCC(=O)N2CCCC(CO)(CCOc3ccccc3)C2)cc1 (stereo not drawn)	25.5%	-18.1%	3.4%	1.0%[0.0925 µM]	-23.4%	nt
Cc1ccc(OCC(=O)NNC(=S)NC(=O)C(C)(C)C)c(Br)c1	-5.5%	-2.5%	6.6%	25.1µM*	?	9.2%
Cc1ccc(-n2c(CSc3nc(C)cc(C)n3)n[nH]c2=S)cc1	25.4%	-0.6%	1.8%	3.98µM*	25.1µM*	4.2%
Cc1ccc(CNC(=O)c2ccc3c(=O)[nH]c4c(C(=O)NCC5CCCO5)sc(=S)n4c3c2)cc1 (stereo not drawn)	-38.4%	35.5µM*	?	?	?	nt
Cc1ccc(NC(=S)Nc2ccc(S(=O)(=O)Nc3ncccn3)cc2)cc1Cl	nt	-3.5%	1.5%	-36.3%	nt	4.2%
COc1ccc(C2c3[nH]c4ccccc4c3CCN2CCCn2cccn2)c(F)c1 (stereo not drawn)	-22.7%	-37.6%	4.3%	?	-35.2%	?
COCCCNC(=O)C[C@H]1C[C@H](C(=O)N2CCCCC2)[C@@]2(CCc3ccccc3)c3[nH]c4cc(CCC(=O)N(C)C)ccc4c3CCN2C1=O	33.3%	nt	nt	nt	-18.1%	24.9%
Cc1cccc(-c2cc(=O)c3cc(Br)ccc3o2)c1	nt	nt	79.4µM*	nt	nt	nt
O=C(NNC1=NCCCCC1)c1ccccc1	-21.6%	-8.2%	7.7%	-50.6%	3.16µM*	0.1%
[N-]=C=C1C(=S)NC(=O)[C@H]([n+]2ccccc2)[C@H]1c1ccc(Cl)cc1	-0.2%	?	-10.2%	nt	-33.1%	27.1%
CCSc1nc2ccccc2c(=O)n1CCc1ccc(OC)c(OC)c1	37.1%	3.3%	?	10.1%[12.7 µM]	-0.4%	nt
C#CCSc1nc2ccccc2c(=O)n1CC=C	19.6%[57 µM]	nt	nt	nt	16.9%[57.1 µM]	nt
CCOc1ccc(Br)cc1S(=O)(=O)NCCN1CCCC1	35.4%	-34.1%	3.6%	-35.3%	-1.3%	nt
COc1ccc(C(=O)/C=C/c2cn(CN3CCN(C)CC3)c3ccccc23)cc1	22.7%	3.9%	-29.7%	23.0%	-33.1%	nt
SMILES	HP1b binding inh	BAZ2B inh	Sfp PPTase inh	G9a block	JMJD2A Tudor inh	L3MBTL1 inh
COc1cc(C(CCN2CCCC(C)C2)c2c(OC)cc(OC)c3c2OC(=O)CC3c2ccc(N(C)C)cc2)cc(OC)c1OC (stereo not drawn)	?	14.1µM*	-9.5%	?	15.8µM*	nt
COc1ccc2c(c1)C(=O)c1ccccc1CO2	107.1%	108.7%	28.2µM*	-42.6%[59 µM]	44.5%	nt
O=C(O)c1ccc(COc2ccc([N+](=O)[O-])cc2)o1	2.9%	-13.0%	4.9%	?	-4.2%	nt
CCCN1CCCC(c2cccc(S(C)(=O)=O)c2)C1 (stereo not drawn)	nt	nt	-15.9%	nt	nt	nt
CC(=O)c1ccc(N2CCN(C(=S)Nc3ccc(Oc4ccccc4)cc3)CC2)cc1	8.0%	nt	6.2%	16.5%	-18.9%	-7.4%
O=C1/C(=C\c2ccco2)CCC/C1=C\c1ccco1	44.7µM*	44.7µM*	11.2µM*	?	44.7µM*	3.55µM*
C1=C(c2ccccc2)N2CCN=C2S1	20.8%	-1.9%	14.5%	-36.5%[59 µM]	-11.9%	nt
O=C(O)CCSCC(=O)c1ccc2c(c1)OCCO2	73.2%	3.3%	44.7µM*	31.6µM*	?	3.1%
CNCCCOc1ccc(C)cc1OC	-36.9%	39.8µM*	44.7µM*	nt	1.58µM*	48.9%
C=CCn1c(-c2ccc(Cl)cc2)cnc1SC(C)C(N)=O (stereo not drawn)	19.9%	?	-4.0%	10µM*	-32.9%	nt
NC(=O)CN1C(=O)/C(=c2\sc3nc(=O)c(Cc4ccccc4)nn3c2=O)c2ccccc21	16.1%	-21.4%	11.2µM*	7.94µM*	-28.9%	nt
CCSc1oc(-c2ccco2)nc1S(=O)(=O)c1ccc(C)cc1	28.9%	-30.7%	-11.0%	25.1µM*	-12.6%	nt
O=C(/C=C/c1ccc(O)cc1)c1ccc(NC2=C(N3CCCCC3)C(=O)c3ccccc3C2=O)cc1	-68.5%	?	?	14.1µM*	20µM*	?
CCC(=O)c1ccc(OCC(=O)O)c(OC)c1	49.1%	1.3%	14.0%	79.4µM*	-0.3%	-15.9%
O=C(CN(Cc1ccccc1)C1=NCCS1)c1ccc(Cl)cc1	62.1%	-0.5%	-8.1%	44.7µM*	15.8%	10.4%
COc1cc(/C=C2\SC(=S)NC2=O)ccc1OS(=O)(=O)c1ccccc1	nt	44.7µM*	50.1µM*	11.2µM*	nt	-23.1%
CCc1ccccc1S(=O)(=O)Cc1ccc(C(=O)NCCc2ccc(C)cc2)o1	48.7%	-1.9%	nt	3.3%[59 µM]	20µM*	nt
COc1ccc(NC(=O)C2CCN(S(=O)(=O)c3c(C)noc3C)CC2)cc1Cl	22.8%	5.3%	15.6%	12.7%[59 µM]	0.0%	nt
Nc1c(C(=O)c2ccccc2)sc(Nc2ccc(Cl)c(Cl)c2)c1C(=O)Nc1ccccc1	?	25.1µM*	nt	12.6µM*	44.7µM*	nt
CCOC(=O)N1CCN(C2CCCN(C(=O)c3ccccc3N(C)C)C2)CC1 (stereo not drawn)	7.4%	1.1%	6.7%	43.3%	-4.4%	nt
CC(C)(C)OC(=O)N[C@@H](C(=O)OC(C)(C)C)c1ccc2ccccc2c1	26.6%	-0.5%	nt	-7.9%[0.501 µM]	-13.7%	22.6%
COc1ccc(-c2csc3ncnc(N4CCN(c5ccc(OC)cc5)CC4)c23)cc1	?	10µM*	-5.6%	nt	31.6µM*	nt

High-throughput results from PubChem BioAssay.
